SW480 rereplic: induces DNA re-replication in SW480 colon adenocarcinoma cells; SW480 DNA re-replication, Hoechst DNA content imaging, 48 h; Potency, µM (doses to about 46.1 µM), inactives show at the top dose re-replication activation, most hits filed as activators; hit rate 1.8% among 340,000; also: potency is read from the fitted curve at half-maximal effect; % of control where 0% means no effect; nearly all actives have a fitted effect of over 55% in size
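Readout is total intensity of Hoechst-stained nuclei, excited at 405 nm and collected at 500-530 nm. Compound treatment lasted 48 hr at 37 C in 5% CO2 before staining.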
KB-V1 MDR tox: kills drug-selected multidrug resistant KB-V1 cells; KB-V1 MDR cells viability, CellTiter-Glo, 72 h; Potency, µM (top dose mostly 46.1 µM), hits mostly cytotoxic; hit rate 3.4% among 400,000; AID 1347076; also: potency is read from the fitted curve at half-maximal effect; % is scaled to controls: 0 for no effect and ±100 for the full control effect; nearly all actives have a fitted effect of over 60% in size
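Cytotoxicity toward P-gp-expressing KB-V1 cells was determined as loss of CellTiter-Glo luminescence after 72 h at 37 degrees C. Compounds were tested in quantitative HTS format across a concentration range, with curves fitted to normalized data.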
KB-3-1 cytotox: KB-3-1 parental cell cytotoxicity; KB-3-1 viability, CellTiter-Glo ATP luminescence, 72 h; Potency, µM (series often up to 46.1 µM), usual class: cytotoxic; hit rate 1.4% among 400,000; AID 1347075; also: potency is read from the fitted curve at half-maximal effect; % is scaled to controls: 0 for no effect and ±100 for the full control effect; nearly all actives have a fitted effect of over 60% in size
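Viability of parental KB-3-1 cells, measured by CellTiter-Glo luminescence, followed a 72 h incubation at 37 °C with pinned compounds in phenol-red-free DMEM containing 10% FBS.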
IL-1B inflam inh: blocks inflammasome-driven IL-1 beta release; activity change, % at 57.5 µM; THP-1 LPS/ATP IL-1B secretion, AlphaLISA, 16 h; hits give low values; hit rate 4.7% among 360,000; in the data active = activity change below about -50%; inconclusive = mostly about -30% to -49%; also: % is scaled to controls: 0 for no effect and ±100 for the full control effect
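THP-1 cells pretreated 1 hr with compounds (up to 57.5 uM final), then stimulated with LPS (250 ng/mL final) plus ATP (1.25 mM final); secreted IL-1B measured by AlphaLISA after 16 hr, decreased signal indicating inhibition.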
MCF10A rereplic: inducers of DNA re-replication in MCF 10A breast cells; MCF 10A DNA re-replication, Hoechst nuclear intensity, 48 h; Potency, µM (top dose mostly 46.1 µM), for the others: at the top dose activity, positive = re-replication, actives largely listed as activators; hit rate 2.9% among 350,000; also: potency is read from the fitted curve at half-maximal effect; % of control where 0% means no effect; nearly all actives have a fitted effect of over 50% in size
* = called active by the depositor; i = inactive; ? = inconclusive; · = no result shown. Compounds with a hit are over-represented: about 9.9% of the library has one in this group of screens. Unless noted, calls follow the shape of the dose curve; as a rule, active = well fitted curve in the direction sought with a large enough effect; inconclusive = small, poorly fitted or top-dose-only effect, or another doubt; inactive = no such curve, though single readings can be large; an effect the other way counts as inactive or inconclusive.

SMILES	SW480 rereplic	KB-V1 MDR tox	KB-3-1 cytotox	IL-1B inflam inh	MCF10A rereplic
OCC1OC(n2ccc3c(NO)ncnc32)C(O)C1O (stereo not drawn)	?	0.52µM*	0.46µM*	-102*	0.16µM*
CSc1ccc(C2c3c(oc4ccc(F)cc4c3=O)C(=O)N2c2ccc(C)cn2)cc1 (stereo not drawn)	·	i	i	·	·
COc1ccc(S(=O)(=O)Nc2ccc(NC(C)=O)cc2)cc1Br	-2%	i	i	-5	0%
CCC(C(=O)NCc1ccco1)N(C(=O)CNS(=O)(=O)c1ccccc1)c1ccc(OC)cc1 (stereo not drawn)	3%	23µM*	i	9	?
CC1CCN(S(=O)(=O)c2ccc3c(c2)c(=O)c(C(=O)NCc2cccs2)cn3C)CC1	-2%	i	i	-1	0%
N#C/C(=C1/CCCCCN1)c1nc2ccccc2[nH]1	3%	i	i	11	26%
CCCCCn1c(N2CCC(Cc3ccccc3)CC2)nc2c1c(=O)[nH]c(=O)n2C	0%	?	?	-87*	?
COc1ccc(-c2ccc(C(=O)NCc3ccc(N(C)C)cc3)c3occc23)c(C)c1	·	i	i	-15	·
CC(C)(C)c1ccc(-c2nc(C#N)c(NCCCn3ccnc3)o2)cc1	-52%	?	i	-95*	-7%
CNS(=O)(=O)c1cn(CC(=O)N2CCN(c3ccc(C)cc3C)CC2)cc1S(=O)(=O)NC	·	i	i	·	·
O=C(CNC(=O)c1ccc(Br)cc1)c1ccccc1	?	i	i	-65*	2%
NC1=NC(=O)/C(=C\c2ccsc2)S1	-7%	i	i	-17	5%
COc1ccc2c(c1)CCc1c-2nc2ccccc2c1N1CCOCC1	?	?	?	?	16µM*
O=C(NNC(=O)c1ccccc1O)c1ccc(Br)cc1	2.9µM*	i	i	31	-8%
O=C(c1ccco1)N1N=C(c2ccc(Br)cc2)CC1c1ccco1 (stereo not drawn)	-45%	i	i	-67*	1%
COc1ccc2c(C)cc(SCc3c(C)noc3C)nc2c1	?	i	i	-13	12µM*
CCOC(=O)c1sc(NC(=O)CSc2ccccn2)c(C#N)c1C	15%	i	i	22	21µM*
COc1ccccc1N1CCN(C(=O)/C=C/c2c(Cl)nc3ccccn23)CC1	-9%	i	i	-61*	-3%
O=C(c1ccc(CS(=O)c2ccc(F)cc2)o1)N1CCN(C2CCCCC2)CC1 (stereo not drawn)	6%	i	i	44	4%
Cc1sc2ncnc(Sc3nnnn3-c3ccccc3)c2c1C	?	?	?	-101*	?
COc1ccc(NC(=S)N2CCCN(Cc3cccc(Cl)c3)C2)cc1	13%	i	i	-64*	?
O=C(CSc1nc2nn(-c3ccccc3)c(=O)c-2c2n1CCCCC2)Nc1ccc(F)cc1F	4%	i	i	-56*	5%
Cc1ccc(C23CC4CC(CC(NC(=O)NCCN(C)C)(C4)C2)C3)cc1	?	i	i	-7	?
Cc1ccc2[nH]c(=O)c(CN(CCN3CCOCC3)C(=O)Nc3ccc(F)cc3)cc2c1	-4%	i	i	-19	4%
c1ccc(-c2cn(-c3ccccc3)c3[n+]2CCS3)cc1	6%	?	?	-12	3%
SMILES	SW480 rereplic	KB-V1 MDR tox	KB-3-1 cytotox	IL-1B inflam inh	MCF10A rereplic
CCCCCCc1ccc(OC(=O)c2ccncc2)cc1	-11%	i	i	5	5%
CC1C2=C(CC(C)(C)CC2=O)NC2=C1C(=O)CC(C)(C)C2	-106%	i	i	-5	5.8µM*
COc1cccc(CNc2nc3cc(-c4ccsc4)sc3c(=O)n2C)c1OC	·	2.6µM*	9.2µM*	6	·
Cc1ccn2cc(-c3cccc(S(=O)(=O)N4CC(C)OC(C)C4)c3)nc2c1 (stereo not drawn)	35%	i	?	-15	22%
COCCCn1c(=N)c(C(=O)NCC2CCCO2)cc2c(=O)n3cccc(C)c3nc21 (stereo not drawn)	6.5µM*	?	?	6	13µM*
CCCc1ccc(S(=O)(=O)N2CCN(C(=O)CN3C(=O)NC(C)(C4CC4)C3=O)CC2)cc1 (stereo not drawn)	·	i	i	-24	·
COc1ccc(OC)c(Nc2nc(NCc3ccco3)nc(N)c2[N+](=O)[O-])c1	-42%	i	i	·	?
O=C(c1ccc(Cl)c(S(=O)(=O)N2CCCC2)c1)N1CCN(c2ccc(F)cc2)CC1	-3%	5.8µM*	?	-24	?
CC(=O)N/C(=C\c1ccccc1)C(=O)OC/C=C/c1ccccc1	7%	i	i	14	-2%
Cc1cc(C)c2nc(-c3ccncc3)cc(C(=O)N3CCN(Cc4ccccc4Cl)CC3)c2c1	26%	?	?	-75*	?
Cc1ccc(S(=O)(=O)c2nc(-c3ccco3)oc2N2CCC(C)CC2)cc1	?	?	i	-74*	?
Cc1cccc(N2CCN(C(=O)CCc3c(C)nc4c(c3C)c(=O)n(C)c(=O)n4C)CC2)c1C	·	?	i	·	·
COC(=O)C1=CN(CC2CCCO2)C=C(C(=O)OC)C1c1ccccc1C(F)(F)F (stereo not drawn)	?	i	i	2	?
COc1ccc(CCNC(=O)Cn2ncc3c(=O)oc4ccccc4c32)c(OC)c1	·	i	i	·	·
Fc1ccc(-c2nn(-c3ccccc3)cc2CNCc2ccccc2)cc1	-1%	i	?	-90*	?
COC(=O)c1c(O)c2ccccc2[nH]c1=O	7%	i	i	-13	6%
O=C(NNC1=Nc2ccccc2SC1)c1ccc(Cl)cc1	18µM*	?	?	57	?
CCOC(=O)c1cc(NC(=O)c2ccccc2)c(=O)n2c1oc1ccccc12	8%	i	i	4	-4%
Cc1cccc(NC(=S)N/N=C/c2cccc(O)c2)c1C	7.3µM*	6.5µM*	3.3µM*	7	?
COc1ccc(-n2c(-c3ccc(Br)cc3)c[n+]3c2CCCCC3)cc1	1%	i	3.7µM*	-78*	20%
CCSc1nc(-c2ccccc2)c2cc(Cl)ccc2n1	-1%	i	i	-2	4%
Nc1c(Cl)cc2c(c1Oc1ccccc1)C(=O)c1ccccc1C2=O	?	?	i	-71*	13µM*

Assay outcomes (PubChem BioAssay)
